Experimental findings from PubChem BioAssay AID999 (SRMLSC, 2007) are described below.

A number with no mark means an inactive call.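 The calls were made as follows: active = viability at or below 21.59%, 3 SD under the median of tested compounds; inactive = the rest.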

The nature of the assay: viability loss in PTEN-deleted cells – cell-based, validation, diverse DP compound set (AID 999).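 Also: 100% = median luminescence of untreated cell control wells and 0% = no signal.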 The settings on record: HCT116 PTEN-null viability, CellTiter-Glo, 60 h; at 10 µM; stronger effect = lower value.
For the compound `CC[C@@]1([C@@H]2O[C@@H]([C@H]3O[C@@](O)(CO)[C@H](C)C[C@@H]3C)C[C@@H]2C)CC[C@H]([C@]2(C)CC[C@]3(C[C@H](O)[C@@H](C)[C@@H]([C@@H](C)[C@@H](OC)C(C)C(=O)O)O3)O2)O1` (stereo partly drawn), the viability is 63.5%.

For the compound `CC1=C(/C=C/C(C)=C/C=C/C(C)=C/C=C/C=C(C)/C=C/C=C(C)/C=C/C(=O)[C@]2(C)C[C@@H](O)CC2(C)C)C(C)(C)C[C@H](O)C1`, the viability is 80.7%.

With `CSc1ccc(/C=C2/C(C)=C(CC(=O)O)c3cc(F)ccc32)cc1`, the viability was 98%.

For `CCOC(=O)c1c(N)sc(C)c1-c1ccccc1`, the viability was 105%.

On to `O=C1OC2(c3ccc(O)cc3Oc3cc(O)ccc32)c2ccccc21`, for which the viability is 96%.

On to `COc1ccc2c3c1O[C@H]1C[C@@H](O)C=C[C@@]31CCN(C)C2`, for which the viability was 91.7%.

With `NCCNS(=O)(=O)c1cccc2c(Cl)cccc12`, the viability is 94.3%.

On to `CO/N=C(\C(=O)N[C@@H]1C(=O)N2C(C(=O)O)=C(COC(C)=O)CS[C@H]12)c1csc(N)n1`, for which the viability was 89.4%.

As for `Cc1cc(CC(=O)O)n(C)c1C(=O)c1ccc(Cl)cc1`, the viability was 95.5%.

With `C[C@H](CS)C(=O)N1CCC[C@H]1C(=O)O`, the viability is 93.9%.

For the compound `CN1CCN(C2Cc3ccccc3Sc3ccc(S)cc32)CC1` (stereo not drawn), the viability is 50.3%.

In the case of `CC(C)=CCC/C(C)=C/COc1ccc2ccc(=O)oc2c1`, the viability was 91.9%.

`C[C@H]1c2cccc(O)c2C(O)=C2C(=O)[C@]3(O)C(O)=C(C(N)=O)C(=O)[C@@H](N(C)C)[C@@H]3[C@@H](O)[C@@H]21`: the viability was 90.5%.
